Measured values from PubChem BioAssay AID489039 (National Center for Advancing Translational Sciences (NCATS), 2010).
Results filed as inconclusive are left out. A number with no mark means an inactive call. Active and inactive are the calls of the source. Calls follow the shape of the dose curve; as a rule, active = well fitted inhibition curve with a large enough effect; inconclusive = small, poorly fitted or top-dose-only effect, or effect the other way; inactive = no such curve, though single readings can be large or run the other way.

molecular target: Nuclear receptor ROR-alpha (Homo sapiens) (UniProt P35398); assay: ROR alpha selectivity assay for inhibitors of ROR gamma transcriptional activity; conditions: Drosophila S2 Gal4-RORalpha UAS-luciferase, 20 h; series mostly up to 92.2 µM; activity change, negative = inhibition: at the top concentration
Excerpt: NIH Molecular Libraries Probe Production Network [MLPCN] NIH Chemical Genomics Center [NCGC] MLPCN Grant: R03 DA026211-01 Assay Provider: Dan Littman, New York University Assay Overview: The retinoic acid-related orphan receptor (ROR) gamma is a transcription factor that has a central role in the differentiation of Th17 cells, a subset of T helper cells that secrete the inflammatory cytokines IL-17A, IL-17F, and IL-22. Th17 cells have been implicated in graft versus host disease, autoimmune disease and asthma. RORgamma is induced in naive T helper cells in the presence of TGF-beta combined with IL-6, IL-21, or IL-23, and thereafter directs the expression of the Th17 lineage cytokines. To identify nonselective inhibitors, a Drosophila Schneider cell line was stably transfected with two vectors: a gene expressing a fusion of the Gal4 DNA binding domain and the transactivation domain of the ROR alpha, under the control of the metallothionine promoter and a Photinus luciferase reporter regulated by the Gal4 binding site enhancer, UAS. […] Small molecule inhibitors that inhibit RORgamma and RORalpha, or components common to both, will be active in both assays and thus scored as nonselective.
Assay Protocol Summary: For screening, 600 cells in 4 uL/well were dispensed into white solid 1536-well plates (Grenier) using a solenoid-based dispenser. Following transfer of 23 nL compound or DMSO vehicle by a pin tool, the plates were incubated 1 hr at ambient temperature, and 1 uL/well copper sulfate (700 uM final concentration) was added. The plates were centrifuged 15 s at 1000 RPM and incubated 20 hr at ambient temperature. After addition of 1.5 uL Photinus luciferase detection reagent, the plates were incubated 10 min at ambient temperature and then read by an ViewLux (Perkin Elmer) to detect luminescence.

Row | Structure (SMILES) | Potency | activity change, negative = inhibition
1 | COc1ccc(-c2c[n+]3c(n2-c2ccc(C)cc2)CCCCC3)cc1 | 10.2 µM (active) | –
2 | COc1cc(O)c(C(CC(=O)N2CCCC(CN3CCCCC3)C2)c2ccc3c(c2)OCO3)c(OC)c1 (stereo not given) | – | -29.6%
3 | COc1ccc(C(CC(=O)N2CCCC(C)C2)c2ccccc2)cc1 (stereo not given) | – | -15.6%
4 | CC1CCCN(C(=O)CC(c2ccc3c(c2)OCO3)c2ccc(O)cc2O)C1 (stereo not given) | – | 13.4%
5 | COc1cc(O)c(C(CC(=O)N2CCCC(COc3ccc(F)cc3)C2)c2ccc3c(c2)OCO3)c(OC)c1 (stereo not given) | – | 16.6%
6 | COc1cc(O)c(C(CC(=O)N2CCCCC2)c2ccc3c(c2)OCO3)c(OC)c1 (stereo not given) | – | 5.12%
7 | COCC1CCCCN1C(=O)c1cc(COc2ccc3ncccc3c2)on1 (stereo not given) | 14.4 µM (active) | –
8 | CCn1cc(C(=O)O)c(=O)c2cnc(N3CCN(C(=S)NC(=O)c4ccccc4)CC3)nc21 | 22.9 µM (active) | –
9 | COc1ccc(CNC(=O)[C@H](Cc2ccccc2)NC(=O)C2CCN(C(=O)[C@@H]3CCCN3C(=O)OC(C)(C)C)CC2)cc1 | – | -11.6%
10 | CC(C)(C)c1ccc(S(=O)(=O)Nc2ccc(C(O)(C(F)(F)F)C(F)(F)F)cc2)cc1 | 18.2 µM (active) | –
11 | CC1CCCN(C(=O)CC(c2ccccc2)c2ccc(O)cc2)C1 (stereo not given) | – | -19.1%
12 | CCOC(=O)C1CCN(CC(=O)Nc2cc(C)nn2-c2nc3ccccc3s2)CC1 | 20.4 µM (active) | –
13 | COCC1CCCN(C(=O)CC(c2ccc3c(c2)OCO3)c2c(O)cc(OC)cc2OC)C1 (stereo not given) | – | -3.63%
14 | COc1cc(O)c(C(CC(=O)N2CCC(c3ccccc3)CC2)c2ccc3c(c2)OCO3)c(OC)c1 (stereo not given) | – | 2.86%
15 | CCOC(=O)Cn1c(CN2CCc3ccccc3C2)nc2c1c(=O)n(C)c(=O)n2C | 16.2 µM (active) | –
16 | COc1cc(O)c(C(CC(=O)N2CCC(C)CC2)c2ccc3c(c2)OCO3)c(OC)c1 (stereo not given) | – | 39.5%
17 | COC(=O)c1ccc(OCC(=O)c2ccc(O)cc2O)cc1 | 0.0575 µM (active) | –
18 | Cc1cc(C)n(-c2nc(SCC(=O)O)c3c4c(sc3n2)CCCC4)n1 | 18.2 µM (active) | –
19 | COc1cc(O)c(C(CC(=O)N2CCCCC2C)c2ccc3c(c2)OCO3)c(OC)c1 (stereo not given) | – | 4.78%
20 | COc1cc(O)c(C(CC(=O)N2CCCC(C)(C)C2)c2ccc3c(c2)OCO3)c(OC)c1 (stereo not given) | – | -12.2%

Row | Structure (SMILES) | Potency | activity change, negative = inhibition
21 | Cc1ccc(OCCCC(=O)Nc2nc3ccccc3[nH]2)cc1 | 8.12 µM (active) | –
22 | COc1cc(O)c(C(CC(=O)N2CCCC(C)C2)c2ccc(-c3ccccc3)cc2)c(OC)c1 (stereo not given) | – | -20.9%
23 | O=C(CCCOc1ccccc1)Nc1nc2ccccc2[nH]1 | 14.4 µM (active) | –
24 | COc1cc(O)c(C(CC(=O)N2CCCC(C)C2)c2ccc3ccccc3c2)c(OC)c1 (stereo not given) | – | -28%
25 | O=C(/C=C/c1ccc(S(=O)(=O)N2CCOCC2)cc1)NC(=S)Nc1ccc(N2CCOCC2)cc1 | 14.4 µM (active) | –
26 | O=S(=O)(c1ccc(NC(=S)N/N=C/c2ccc(Oc3ccccc3)cc2)cc1)N1CCOCC1 | 2.57 µM (active) | –
27 | COc1cc(O)c(C(CC(=O)N2CCCC(C)C2)c2ccc(C(C)C)cc2)c(OC)c1 (stereo not given) | 36.3 µM (active) | –
28 | COC(=O)Cn1c(CN2CCc3ccccc3C2)nc2c1c(=O)n(C)c(=O)n2C | 18.2 µM (active) | –
29 | COc1cc(C)nc(-n2nc(C)cc2OC)n1 | 8.12 µM (active) | –
30 | Cc1cccc(C(CC(=O)NCc2ccco2)c2ccccc2)c1O (stereo not given) | – | 91.2%
31 | COc1cc(OC)c(C(c2ccccc2)C(C)(C)C(=O)N2CC(C)CC(C)C2)c(OC)c1 (stereo not given) | 16.2 µM (active) | –
32 | O=C(CCCN1C(=O)/C(=C/c2ccccc2Cl)SC1=S)Nc1cccnc1 | 1.82 µM (active) | –
33 | CC1CCCN(C(=O)CC(c2ccc3c(c2)OCO3)c2cc(C(C)C)ccc2O)C1 (stereo not given) | – | 17.7%
34 | O=C(NC(=S)Nc1nc(-c2ccccc2)cs1)c1cccnc1 | 32.3 µM (active) | –
35 | COc1cc(O)c(C(CC(=O)NC2CCC(C)CC2)c2ccc3c(c2)OCO3)c(OC)c1 (stereo not given) | – | -1.92%
36 | COc1ccc(C(CC(=O)N2CCCC(C)C2)c2c(O)cc(OC)cc2OC)cc1 (stereo not given) | – | 3.66%
37 | CCNC(=O)CCc1nc(-c2ccc(C(C)(C)C)cc2)no1 | 0.162 µM (active) | –
38 | CC1=C(\C=C/C(C)=C/C=C\C(C)=C\C(=O)O)C(C)(C)CCC1 | – | 18.6% [at 20 µM]
39 | COc1cc(O)c(C(CC(=O)N2CCCC2)c2ccc3c(c2)OCO3)c(OC)c1 (stereo not given) | – | -18.2%
40 | CC1CCCN(C(=O)CC(c2ccccc2)c2ccccc2O)C1 (stereo not given) | – | 20.8%
